Structures are written as SMILES. The whole screen tested about 330,000 compounds, of which about 4,200 (1.3%) were called active. Inconclusive results (about 6%) are left out. This is one part of a sample in which actives are shown more often than they occur. Values without a mark were called inactive. Calls follow the shape of the dose curve; as a rule, active = well fitted activation curve with a large enough effect; inconclusive = small, poorly fitted or top-dose-only effect; inactive = no such curve, though single readings can be large or run the other way.
Potency is read from the fitted curve at half-maximal effect.

The experiment can be described thus: qHTS screen for small molecules that induce genotoxicity in human embryonic kidney (HEK293T) cells expressing luciferase-tagged ELG1. Also: nearly all actives have a fitted effect of over 60% in size. As to activity change, positive = activation: % of control where 0% means no effect. The note with it: HEK293T ELG1-luciferase reporter, luminescence, 16 h; series mostly up to 46 µM; activity change, positive = activation: at the top concentration. From the text: NIH Molecular Libraries Probe Production Network [MLPCN] NIH Chemical Genomics Center [NCGC] MLPCN Grant: 1 R03 MH092164-01 Assay Provider: Kyungjae Myung, NHGRI, NIH Keywords: MLPCN, qHTS, NCGC, genotoxicity, cancer Assay Overview: Cancer cells divide rapidly compared to normal cells in the body. During cell division, cancer cells need to duplicate their genome by DNA replication. The failure of genome duplication leads to cancer cells' death. Therefore, inhibitors of DNA replication could specifically kill cancer cells. Based on this concept, many chemotherapeutic agents were developed and have been used to treat cancer patients. However, there are a limited number of agents available in the clinical setting, and some of those that do exist have low efficacy and severe side effects. Therefore, if we can find the compounds that effectively block DNA replication either by directly damaging DNA or by inhibiting other cellular mechanisms, the options for cancer treatment will be broadened. With this in mind, we developed a quantitative high-throughput ELG1-luciferase reporter gene assay. Since the level of human ELG1 protein is enhanced in response to genetic stresses, increases in luciferase activity can be used to identify compounds that cause genetic stress.
Assay Protocol Summary: For genotoxicity screening, 2,000 cells in 5 uL/well were dispensed into white, solid-bottom 1536-well plates using a solenoid-based dispenser. Following transfer of 23 nL compound or DMSO vehicle by a pin tool, the plates were incubated 16 hr at 37 °C and 5% CO2. 5 ul ONE-Glo (Promega) was then added to each plate and following a 30 min incubation at room temperature, luciferase activity was quantified on a ViewLux CCD-based plate reader.
A general note: In qHTS, concentration-response curves come from the screen itself.
As for `COc1cccc(-c2cc(C(=O)N3CCN(c4ccccc4OC)CC3)no2)c1`, the “activity change, positive = activation” value is -2%. The same measure, in the same setting: to `N#Cc1nc(-c2cccc3ccccc23)oc1N` belongs 9.19%; to `O=C(CSCc1ccc(Cl)cc1)N1CCN(Cc2ccc3c(c2)OCO3)CC1`, -6.7%; to `CCOC(=O)C1=CN(Cc2ccc(Br)cc2)S(=O)(=O)NC1C` (centres undefined), 2.38%.

For the molecule `CN1CCN(c2ccc(NC(=O)c3ccccc3)cc2)CC1`, the Potency is 10.3 µM (active). Take `Cn1c(=O)n(C)c2cc(C(=O)Nc3ccc4c(c3)OCO4)ccc21`: the Potency was 8.2 µM (active).

Consider `CC[C@]12c3[nH]c4cc(CCC(=O)N(C)C)ccc4c3CCN1C(=O)[C@@H](CC(=O)NCCCN(C)C)C[C@@H]2C(=O)N1CCN(C(=O)c2ccco2)CC1`, for which the “activity change, positive = activation” value was -3.3%.

As to `C/C(=N\NC(=O)OC(C)(C)C)c1ccc[nH]1`, the Potency was 14.6 µM (active). On to `COc1cccc(-c2nc3cc(C)ccc3o2)c1`, for which the Potency was 1.3 µM (active). As for `C/C(=N\O)C1(C)N(O)C(C)(C)C(c2ccc(Br)cc2)=[N+]1[O-]` (centres undefined), the “activity change, positive = activation” value was 0.163%.

`O=C(CN1C(=O)NC2(CCCCCCC2)C1=O)NCc1ccc(F)cc1`: the “activity change, positive = activation” value is 1.1%. On to `CC(C)(C)OC(=O)NNc1c2ccccc2nc2ccccc12`, for which the “activity change, positive = activation” value is -4.89%. With `N=c1oc2ccccc2cc1C(=O)NCc1ccccc1`, the “activity change, positive = activation” value was 17.7%. On to `COCCOC(=O)c1[nH]c2c(c1C)C(=O)CC(c1ccc(OC)cc1)C2` (centres undefined), for which the “activity change, positive = activation” value is -0.128%. Turning to `CCCCNC(=O)C(C)N(CCN(C)C)C(=O)CCCCCN1C(=O)NC(c2ccc(Cl)cc2)C(C(=O)OCc2ccccc2)=C1C` (centres undefined), the “activity change, positive = activation” value was -3.93%. For the molecule `O=C(CCNC(=O)c1ccccc1Cl)NN=Cc1ccco1`, the “activity change, positive = activation” value is 3.81%. Same read-out and setting: in the case of `O=C(CSc1ccsc1[N+](=O)[O-])N1CCCCC1` it was -3.05%.

With `O=C(Cn1cc(C(F)(F)F)ccc1=O)Nc1ccc2c(c1)OCCO2`, the “activity change, positive = activation” value was -0.83%.

Take `Cc1ccc(C(=O)Nc2ccc(NC(=O)c3cccs3)cc2)c(C)c1`: the “activity change, positive = activation” value was 12.3%. For the molecule `COc1cc(/C=C/C(=O)OCC(=O)NCCCc2ccccc2)ccc1O`, the “activity change, positive = activation” value is 5.01%.

For `CN(CC(=O)O)C(=O)c1ccccc1`, the “activity change, positive = activation” value is 2.86%.

As to `COc1ccc(NC(=O)CCN2CCCC2)c(OC)c1`, the “activity change, positive = activation” value was 2.14%. Consider `Cc1csc(NC(=O)c2ccc(-c3ccc(Cl)cc3Cl)o2)n1`, for which the “activity change, positive = activation” value is 3.82%.

In the case of `Nc1ccc(-c2sc(N)nc2-c2ccccc2)cc1`, the “activity change, positive = activation” value is 0.398%. Turning to `CCN(C[C@H]1N[C@@](CC)(C(=O)OC)[C@H]2C(=O)N(Cc3ccccc3)C(=O)[C@@H]12)S(=O)(=O)c1ccc(C(F)(F)F)cc1`, the “activity change, positive = activation” value was -1.39%. As for `CCc1ccc(C(=O)COC(=O)c2ccco2)cc1`, the Potency is 23.1 µM (active). Take `O=C(OCC(=O)N1CCCCCC1)c1ccc(Cl)nc1`: the “activity change, positive = activation” value was 0.144%.

Consider `N#C/C(=C1/CCCN1)c1ccccn1`, for which the “activity change, positive = activation” value is -2.36%. As to `Cc1ccc(-c2nc(-c3ccncc3)no2)c(C)c1`, the Potency was 20.6 µM (active).

Take `O=C1c2cccc3c([N+](=O)[O-])ccc(c23)C(=O)N1CC1CCCO1` (centres undefined): the Potency was 20.6 µM (active). With `O=C(COC(=O)c1cc[n+]([O-])cc1)Nc1ccc(Cl)c(C(F)(F)F)c1`, the “activity change, positive = activation” value is 0.532%.

With `O=C(Nc1nnc(-c2ccccc2)o1)c1cccc(S(=O)(=O)N2CCOCC2)c1`, the “activity change, positive = activation” value is -10.2%. On to `COc1ccc(C)cc1NC(=O)CSc1cccc[n+]1[O-]`, for which the “activity change, positive = activation” value is 5.29%. Regarding `Cc1ccc(N/C=C/C(=O)c2ccccc2)cc1C`, the Potency was 0.92 µM (active).

For `O=C1OC[C@@H]2CCCN2C(=O)[C@H](CC(=O)N(CCO)Cc2ccccc2)C/C=C\CC[C@@H]1Cc1ccc(F)cc1`, the “activity change, positive = activation” value is -3.58%. For the molecule `COc1ccc(-c2cc(C(=O)N3CCN(c4ccc(F)cc4)CC3)no2)cc1`, the “activity change, positive = activation” value was -14.8%. Consider `COc1cc(OC)cc(-c2sc3ccc(OC)cc3c2-c2ccc3cc[nH]c3c2)c1`, for which the “activity change, positive = activation” value is -0.81%. As to `COc1ccccc1CSc1ncc(-c2ccc([N+](=O)[O-])cc2)[nH]1`, the “activity change, positive = activation” value is -0.532%.

In the case of `CCc1ccc(-c2cc(C(=O)NCc3ccco3)c3ccccc3n2)s1`, the “activity change, positive = activation” value was -2.94%. Consider `O=C(Cn1cnc2ccccc2c1=O)NNC(=O)c1ccccc1F`, for which the “activity change, positive = activation” value is 0.474%.

Consider `CCCc1cc(=O)[nH]c(SCC(=O)Nc2ccc(C(=O)Nc3ccccc3OC)cc2)n1`, for which the “activity change, positive = activation” value was -2.48%. Same read-out and setting: in the case of `O=C(CCN1C(=O)c2ccncc2C1=O)Nc1ccc2c(c1)OCCO2` it was 4.24%.

`COc1ccc(CCNC(=O)COC(=O)c2cnc(Cl)c(Cl)c2)cc1`: the “activity change, positive = activation” value was 1.14%. As to `Nn1c(SCC(=O)Nc2ccc3c(c2)CCC3)nnc1C1CC1`, the “activity change, positive = activation” value is 0.947%. For the molecule `CCN(CC)Cc1cc(C(C)=O)ccc1O`, the “activity change, positive = activation” value is 3.57%. As to `CCSc1nnc(NC(=O)c2ccc(C)cc2)s1`, the Potency was 1.64 µM (active). Consider `COC(=O)c1ccc(CNC(=O)c2ccc(S(=O)(=O)N3CCCCCC3)cc2)cc1`, for which the “activity change, positive = activation” value is 0.558%.

For `O=C(Nc1cccc2ccccc12)c1onc2c1CCCC2`, the Potency was 16.4 µM (active). As to `Cc1ccc(Nc2nc(N3CCOCC3)nc(N3CCOCC3)n2)cc1Cl`, the activity change, positive = activation was 0.349% [at 9.26 µM].

These data come from PubChem BioAssay AID504466 (National Center for Advancing Translational Sciences (NCATS), 2011).
